# Source: article PMC5540273 (PLoS ONE, 2017)
# Test system: T1, YANK1
# T1 construct: gene STK32A
# Settings: concentration: 1 μM, replicates: in singlicate; n = 1
# 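Further: KINOMEscan kinase panel screen.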
row,Structure (SMILES),%Inh
1,Cn1cnc2c(N)ncnc21 [SKF-97623],0%
2,Cl.Cl.Cl.N#Cc1ccc(CCNc2nccc(-c3cccc(CN4CCNCC4)c3)n2)cc1 [GSK2137462],12%
3,O=C1NC(=O)C(c2ccc(Cl)cc2)=C1Nc1ccc(O)cc1 [SB-340867],0%
4,CC[C@@H]1CO[C@H](C(=O)Nc2ccccc2)CN1c1cc(-c2ccc3c(N)n[nH]c3c2)nc(NC)n1 [GSK2376236],41%
5,Cc1c(Cn2c3ccccc3n3c(=O)cc(N4CCOCC4)nc23)cccc1C(F)(F)F [GSK2306394],0%
6,CSc1ccc(-c2nc3n(c2-c2ccncc2)CCC3)cc1 [SKF-105561],0%
7,Cc1ccc(-c2nc(Nc3ccncc3)c3ccccc3n2)s1 [GSK189015],15%
8,Cc1ccc(NC(=O)Nc2ccc(Cl)cc2)cc1-c1ccc(C(=O)Nc2ccncc2)cc1 [GSK1398472],1%
9,CC(C)c1ccc(O)cc1Nc1ccnc2ccc(C(F)(F)F)cc12 [GW482059],0%
10,CC(C)c1cc(-c2ccc3c(N)n[nH]c3c2)nc(N)n1 [GSK2250882],20%
11,Fc1ccc(-c2nc3n(c2-c2ccncc2)CCS3)cc1 [GI98581],13%
12,Cc1cccc2c(-c3ccncn3)c(-c3ccc(F)cc3)nn12 [GW515532],26%
13,COc1cccc(NC(=O)Nc2ccc(C)c(-c3ccc(C(=O)Nc4ccncc4)cc3)c2)c1 [GSK1398474],18%
14,CNC(=O)c1ccc(C)c(-n2c(C)cc(OCc3ccc(F)cc3F)c(Br)c2=O)c1,4%
15,Cc1ccc(NC(=O)c2ccc(Cl)cc2)cc1-c1ccc(C(=O)Nc2ccncc2)cc1 [GSK1398467],2%
16,O=C(Nc1n[nH]c2nc(-c3cccs3)c(Br)cc12)C1CCCC1 [SB-743341],24%
17,COc1ccc2cc(-c3nc(-c4ccccc4C(C)C)[nH]c3-c3ccncc3)ccc2c1 [SB-660566],16%
18,COc1cc2ncnc(Nc3cccc(Br)c3)c2cc1OC.Cl [GI230329],56%
19,O=c1cc(N2CCOCC2)nc2n(Cc3cccc(Cl)c3Cl)c3ccccc3n12 [GSK2299009],22%

row,Structure (SMILES),%Inh
1,CC(=O)c1c(C)c2cnc(Nc3ccn(C)n3)nc2n(C2CCCC2)c1=O,0%
2,CN1c2ccc(-c3ccc(C(N)=O)cc3)cc2-c2[nH]ncc2S1(=O)=O,0%
3,COc1ccc(Nc2nccc(NCCNC(=O)Nc3cc(C)ccc3C)n2)cc1 [GSK1379899],0%
4,Nc1cccc(-c2ccc3c(N)n[nH]c3c2)n1 [GSK2192730],5%
5,CNc1nc(-c2ccc3c(N)n[nH]c3c2)cc(N2C[C@@H](C(=O)Nc3ccccc3)CC[C@H]2C)n1 [GSK2298859],46%
6,Cc1ccc(NC(=O)Nc2ccccc2F)cc1-c1ccc(C(=O)Nc2ccncc2)cc1 [GSK1398477],5%
7,c1ccc(-c2ccnc3[nH]ccc23)cc1 [SB-693578],0%
8,O=C(Nc1n[nH]c2nc(-c3cccs3)c(Br)cc12)C1CC1 [SB-735297],0%
9,Cn1cncc1C(=O)NC1CCN(c2ccnc(Nc3ccc(F)cc3)n2)C1 (stereo not shown) [GSK1379717],3%
10,COc1ccc(Nc2nccc(N3CCC(NC(=O)C(C)c4ccc(Cl)cc4)CC3)n2)cc1 (stereo not shown) [GSK1379812],10%
11,CCc1ccc(-c2ccc3c(c2)-c2n[nH]cc2S(=O)(=O)N3C)cc1,0%
12,CS(=O)(=O)CCNCc1nc(-c2ccc3ncnc(Nc4ccc(OCc5ccccc5)c(Cl)c4)c3c2)cs1.Cl [GW582764],0%
13,Cc1ccc(NC(=O)Nc2ccc(Cl)c(C(F)(F)F)c2)cc1-c1ccc(C(=O)Nc2ccncc2)cc1 [GSK1398470],60%
14,Fc1ccc(-c2nn3cccc(F)c3c2-c2ccncc2)cc1 [GW475620],28%
15,CNc1nc(-c2ccc3c(N)n[nH]c3c2)cc(N2C[C@@H](C(=O)NC3CCCCC3)OC[C@H]2C)n1 [GSK2375584],7%
16,Cn1cncc1-c1cc2c(Nc3ccc(OCc4ccccc4)cc3)ncnc2cn1 [GW281179],0%
17,Fc1ccc(-c2nc[nH]c2-c2ccncc2)cc1 [SB-217360],7%
18,COc1cccc(C2=C(Nc3cc(Cl)c(O)c(Cl)c3)C(=O)NC2=O)c1 [SB-390767],0%
